# Compounds with a hit are over-represented: about 10% of the library has one in this group of screens.
# HP1b binding inh – HTS for Inhibitors of HP1-beta Chromodomain Interactions with Methylated Histone Tails; Potency, µM (doses to about 114 µM), for inactives: at the top dose activity change, negative = inhibition, most hits filed as inhibitors; hit rate 0.56% among 390,000; AlphaScreen HP1-beta / biotin-H3K9me3 peptide binding; note: potency is the fitted concentration of half-maximal effect; nearly all actives have a fitted effect of over 70% in size
# Target sequence (P83916 whole entry, looked up): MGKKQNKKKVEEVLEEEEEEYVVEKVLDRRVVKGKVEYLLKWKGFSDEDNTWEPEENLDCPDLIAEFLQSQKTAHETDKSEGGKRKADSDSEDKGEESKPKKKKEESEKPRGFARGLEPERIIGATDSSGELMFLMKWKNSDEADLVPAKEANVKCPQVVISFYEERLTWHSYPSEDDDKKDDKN
#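 Compound inhibition of the preformed complex between 50 nM HP1-beta and 50 nM biotinylated H3K9me3 peptide was read by AlphaScreen. Buffer was PBS pH 7.4 with 0.01% Tween-20. Incubations ran 30 min at room temperature, with 10 ug/mL donor/acceptor beads.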
# Six1-Eya2 blk – qHTS Assay for Inhibitors of the Six1/Eya2 Interaction. hit rate 0.56% among 360,000. Homeobox protein SIX1 (Homo sapiens) + Protein phosphatase EYA2 (Homo sapiens), …. AlphaScreen GST-Six1/His-Eya2 binding, biochemical; stronger effect = lower value. activity change, % (concentration not given with the values); in the data active = activity change below about -65%; inconclusive = mostly about -30% to -63%; note: % is set by controls: 0 for no effect and ±100 for the full control effect
#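 Six1/Eya2 binding was read as AlphaScreen signal after compounds were pinned into GST-Six1 plus His-tagged Eya2 (5X stock 250/500 nM) in pH 8.0 Tris/NaCl/TCEP buffer, beads added, then incubated 1 h, 37 C, dark.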
# BAZ2B inh – qHTS Assay for Inhibitors of BAZ2B; AID 504333, 2011; Bromodomain adjacent to zinc finger domain protein 2B (Homo sapiens), Q9UIF8; hit rate 4.4% among 360,000; AlphaScreen BAZ2B-H3K14Ac peptide displacement; Potency, µM (doses to about 114 µM), for the others: at the top dose activity change, negative = inhibition, hits mostly inhibitors; note: potency is the fitted concentration of half-maximal effect; % is set by controls: 0 for no effect and ±100 for the full control effect; nearly all actives have a fitted effect of over 60% in size
#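 BAZ2B (50 nM) with biotin-H3(5-23)K14Ac peptide (50 nM) in PBS pH 7.4, 0.01% Tween-20, preformed 30 min, then compound 30 min at room temperature; top concentration 110uM. AlphaScreen streptavidin donor/nickel chelate acceptor beads (10 ug/mL final), 20 min dark, signal read.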
# JMJD2A Tudor – qHTS Assay for Inhibitors of JMJD2A-Tudor Domain. Lysine-specific demethylase 4A (Homo sapiens), O75164. AlphaScreen JMJD2A-Tudor / H3K4me3 peptide binding. Potency, µM (top dose mostly 114 µM), for the others: at the highest dose activity change, negative = inhibition, hits mostly inhibitors. hit rate 4.4% among 390,000; note: potency is the fitted concentration of half-maximal effect; % is set by controls: 0 for no effect and ±100 for the full control effect; nearly all actives have a fitted effect of over 50% in size
# G9a inh – qHTS Assay for Inhibitors of Histone Lysine Methyltransferase G9a; Potency, µM (highest dose often 102 µM), for inactives: at the highest dose activity, negative = inhibition, actives largely listed as inhibitors; hit rate 8.8% among 350,000; G9a H3K9 monomethylation, AlphaScreen, 2 h; note: potency is the fitted concentration of half-maximal effect; % is set by controls: 0 for no effect and ±100 for the full control effect; nearly all actives have a fitted effect of over 75% in size
# Target sequence (Q96KQ7 913-1193 limits assumed): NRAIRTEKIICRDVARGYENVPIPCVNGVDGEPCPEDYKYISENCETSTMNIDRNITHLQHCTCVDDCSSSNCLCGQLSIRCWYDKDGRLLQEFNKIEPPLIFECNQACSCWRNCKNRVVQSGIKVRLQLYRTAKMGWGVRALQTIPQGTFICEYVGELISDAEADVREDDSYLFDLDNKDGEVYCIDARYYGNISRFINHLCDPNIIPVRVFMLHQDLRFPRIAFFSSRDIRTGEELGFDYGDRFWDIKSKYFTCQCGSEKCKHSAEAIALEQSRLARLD
#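 Using a bead-based AlphaScreen, monomethylated H3K9 product from 2 h room-temperature reactions (G9a 20 nM, peptide 500 nM, SAM 20 uM) was detected with 0.5 ug/mL rabbit anti-H3K9me1 antibody.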
# CtBP-E1A inh – qHTS Assay for Inhibitors of the CtBP/E1A Interaction; CtBP / adenovirus E1A interaction (AlphaScreen); AlphaScreen GST-E1A/His-CtBP binding, 1536-well; stronger effect = lower value; activity change, % (test concentration not listed); hit rate 0.49% among 340,000; in the data active = activity change below about -65%; inconclusive = mostly about -30% to -63%; note: % is set by controls: 0 for no effect and ±100 for the full control effect
#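 Homogeneous bead-based format: GST-tagged E1A captured on glutathione donor beads, His-tagged CtBP on nickel acceptor beads; compounds precede bead addition by 2 h at 37 °C.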
# Numbers without * were called inactive; u = inconclusive; x = no result shown; [ ] = another dose, or the depositor's remark. Unless noted, calls come from the whole dose curve; as a rule, active = well fitted inhibition curve with a large enough effect; inconclusive = small, poorly fitted or top-dose-only effect; inactive = no such curve, though single readings can be large or run the other way.
SMILES,HP1b binding inh,Six1-Eya2 blk,BAZ2B inh,JMJD2A Tudor,G9a inh,CtBP-E1A inh
O=P(c1ccccc1)(c1ccccc1)c1ccccc1C(Br)Br,x,6.9,x,x,x,-12.9
CCCC(C)c1nnc(NC(=O)c2cc(C(=O)OC)cc([N+](=O)[O-])c2)s1 (centres undefined),-59.1%,-4.2,-6.4%,u,8.91µM*,-7.3
COc1ccc(S(=O)(=O)NC(C)C(=O)Nc2ccccc2F)cc1 (centres undefined),18.6%,0.0,-2.4%,-4.0%,39.8µM*,6.4
CC(C)N1CCC(C)(C(=O)Nc2ccccc2Oc2ccccc2)C1 (centres undefined),x,11.9,x,x,x,6.2
COc1cccc(-c2coc3cc4oc(=O)c(CCC(=O)O)c(C)c4cc23)c1,12.0%,-77.4*,4.1%,-8.0%,-30.6%,-66.9*
Cn1c(=O)c2c(ncn2CCCC(=N)N2CCOCC2)n(C)c1=O,-7.9%,1.9,-2.3%,50.1µM*,5.3%[12.7 µM],8.0
CC(C)CC(=O)N1CCN(Cc2ccc(C(F)(F)F)cc2)CC1,u,-2.5,u,28.2µM*,x,x
CS(=O)(=O)c1ccc(NC(=O)c2ccccc2-n2cnnn2)cc1,25.8%,1.5,-3.9%,8.8%,15.6%[12.7 µM],4.7
CCNc1nc(C#N)nc(N2CCCCC2)n1,25.3%[57 µM],x,x,0.8%[57.1 µM],x,x
CCOC(=O)Cn1c2c(c(=N)c3c1CCC3)CCC2,57.0%,9.0,58.0%,-0.9%,11.8%[59 µM],4.5
CCOC(=O)CN(C)C(=O)C1CC(CO[Si](C)(C)C(C)(C)C)=CN1C(=O)OC(C)(C)C (centres undefined),17.9%,x,x,-26.2%,x,x
Cc1ccc(O)c(Nc2c3ccccc3nc3ccccc23)c1,u,u,35.5µM*,u,u,-26.1
O=C(N/N=C/C1CCCCC1)c1ccccn1,73.4%,-18.9,u,-17.3%,52.1%[12.7 µM],-19.0
CC(C)Oc1ccccc1C1C=C(C(=O)O)Nc2ncnn21 (centres undefined),3.8%,x,u,-26.4%,14.1µM*,x
Cn1cccc1-c1nc2ccc(NC(=O)c3cccs3)cc2[nH]1,50.1µM*,u,35.5µM*,56.2µM*,u,u
Cc1ccc(N=c2c([N+](=O)[O-])nn(-c3ccc4c(c3)OCCO4)n2O)c(Cl)c1,x,x,-27.2%,x,44.7µM*,x
CCCOc1ccc(NC(=O)Cc2ccc(S(=O)(=O)N3CCOCC3)s2)cc1OCCC,-22.1%,-6.8,-39.0%,u,79.4µM*,-0.8
O=c1oc(Nc2cccc(F)c2)nc2ccccc12,29.5%,-1.7,3.1%,0.8%,3.1%[59 µM],3.4
Cc1sc2ncnc(SCC(=O)NC(=O)c3cccn3C)c2c1C,3.8%,1.1,-21.1%,-24.7%,31.6µM*,-0.1
O=c1c2ccccc2sn1-c1ccc(S(=O)(=O)N2CCOCC2)cc1,u,x,x,50.1µM*,x,x
COc1ccc(C)cc1NC(=O)c1c(C(=O)Nc2cccc(C)c2C)sc2nc(C)cc(=O)n12,-0.6%,x,-0.4%,-12.8%,-11.4%[59 µM],x
O=C(CN1CCOCC1)Nc1nc2ccc([N+](=O)[O-])cc2s1,29.5%,-0.3,-27.1%,10µM*,-46.4%,-15.1
Cc1ccc(S(=O)(=O)Nc2ccc(S(=O)(=O)Nc3nccs3)cc2)cc1C,-15.1%,3.5,x,-27.6%,x,-1.2
O=C(NCc1ccco1)C1CC(c2ccccc2C(F)(F)F)=NO1 (centres undefined),33.1%,5.0,-1.3%,-11.8%,5.8%[59 µM],7.2
COc1ccc(/C=C2\CCc3ccccc3C2=O)cc1CN1CCOCC1,-20.0%,-7.9,u,u,35.5µM*,u
SMILES,HP1b binding inh,Six1-Eya2 blk,BAZ2B inh,JMJD2A Tudor,G9a inh,CtBP-E1A inh
CCN(CC)C(=O)C1=C(C)N(CCCOC)C(=O)C(CC(=O)NCCCCc2ccccc2)C1 (centres undefined),x,10.5,x,x,x,0.1
Cc1ccc(NS(=O)(=O)c2ccc3[nH]c4c(c3c2)CCCCCC4)cc1,-5.5%[57 µM],x,39.8µM*,u,u,x
COc1ccc(CCC(=O)Nc2cc([N+](=O)[O-])ccc2OC)cc1,15.3%,0.1,-23.2%,-17.9%,-4.7%,1.3
CCOC(=S)SCC(=O)N1CCc2cc(OC)c(OC)cc2C1C1C(=O)CC(C)(C)CC1=O (centres undefined),9.9%,-4.9,11.5%,-32.6%,44.7µM*,6.5
Cc1cc(C)c2c(=N)c3ccccc3n(CCCCCCCCn3c4ccccc4c(=N)c4c(C)cc(C)nc43)c2n1,-4.8%,5.3,x,u,x,-4.7
COC(=O)c1sccc1NC(=S)N1CCC(C(N)=O)CC1,34.3%,-1.7,x,-11.2%,-49.2%,x
CC(=O)Nc1cccc(C(=O)Nc2cc(C(F)(F)F)ccc2-n2cncn2)c1,x,1.0,x,x,x,8.0
COc1ccc(C2=NN(CC(=O)NCCCN(C)c3ccccc3)C(=O)CC2)cc1,-13.4%,x,u,u,u,x
Cc1cc(C)nc(SCC(=O)N/N=C\c2sccc2C)n1,25.1%,-0.8,-0.3%,-9.3%,9.7%,-3.7
COc1ccc(-c2nc(-c3ccccc3)c(-c3cccs3)[nH]2)cc1OC,-21.8%,u,8.5%,39.8µM*,-5.3%[12.7 µM],6.8
O=C(Nc1ccc(CN2CCOCC2)cc1)c1ccc(-c2cccc(Cl)c2)o1,-13.5%,-8.5,u,-34.1%,17.8µM*,-6.1
c1ccc2c(c1)CCC[C@H]2Nc1nc2ccccc2[nH]1,x,x,x,x,1.6%[59 µM],x
Cc1cc(/C=N/NC(=O)COc2cccc3cccnc23)c(C)n1-c1ccc(O)cc1,30.2%,4.1,-9.4%,-7.8%,7.9%[59 µM],11.6
COc1cccc(/C=N/N2CCN(C)CC2)c1,3.3%,9.4,-4.8%,-26.4%,-7.9%[59 µM],22.1
C=CCNC(=O)/C(C#N)=C/c1ccccc1[N+](=O)[O-],33.0%,17.9,-6.0%,-2.7%,u,0.0
Cc1ccc(NC(=S)NCc2ccccc2)cc1S(=O)(=O)N1CCCCC1,34.6%,-10.8,-12.9%,-27.4%,-11.6%,x
COc1cccc(/C=N/N(C)C2=NS(=O)(=O)c3ccccc32)c1O,41.8%,-20.7,-0.8%,3.0%,-0.5%,-14.9
O=C(CS(=O)(=O)c1ccccc1)Nc1nnc(Cc2ccccc2)s1,-13.4%,-1.5,-26.2%,-6.8%,31.6µM*,1.4
Brc1ccccc1OCCCN1CCCC1,u,-5.8,u,10µM*,x,7.0
CCOc1ccc(-n2c(SCc3ccc(C#N)cc3)nnc2-c2cccnc2)cc1,35.3%,15.4,1.2%,-35.8%,-23.4%,34.2

# Compound activity: PubChem BioAssay, National Center for Advancing Translational Sciences (NCATS)
